# According to PubChem BioAssay (NCATS):
# Inconclusive results are not listed. Where a call stands in place of a potency, no number is given. Active and inactive are the calls of the source. Calls come from the whole dose curve; as a rule, active = well fitted inhibition curve with a large enough effect; inconclusive = small, poorly fitted or top-dose-only effect; inactive = flat fitted curve, though single readings scatter.
# Test system: JCK
# Assay: qHTS profiling for inhibitors of Plasmodium falciparum proliferation (AID 504749); note: nearly all actives have a fitted effect of over 60% in size
# Conditions: P. falciparum in erythrocytes, SYBR Green DNA, 72 h; series mostly up to 28.7 µM
# Procedure, shortened: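 Three-day growth assay of blood-stage parasites in erythrocytes (0.3% parasitemia, 2.5% hematocrit) at 37 C, 5% CO2, quantified by SYBR Green DNA staining after overnight detergent lysis.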
# Potency is the fitted concentration of half-maximal effect.
row,Structure (SMILES),Potency
1,CC(=O)Nc1ncc([N+](=O)[O-])s1,inactive
2,C#C[C@]1(O)CC[C@H]2[C@@H]3CCc4cc(OC)ccc4[C@H]3CC[C@@]21C,inactive
3,CC(=O)Nc1ccc(CC(=O)O)cc1,inactive
4,COc1ccc(-c2cc(C(F)F)nn2-c2ccc(S(N)(=O)=O)cc2)cc1F,inactive
5,Nc1ccc(S(=O)(=O)Nc2cnc3ccccc3n2)cc1,inactive
6,CCCCCCCCCCCCCCCCO,inactive
7,Cc1cccc(C)c1NC(=O)CN1CCCC1,inactive
8,C[N+]1(CC2COC(c3ccccc3)(C3CCCCC3)O2)CCCCC1 (centres undefined),12.6 µM (active)
9,CCCCNc1ccc(C(=O)OCCOCCOCCOCCOCCOCCOCCOCCOCCOC)cc1,inactive
10,NC(=S)N/N=C/c1cccnc1,inactive
11,O=C(O)P(=O)(O)O,inactive
12,c1ccc(CC2=NCCN2)cc1,inactive
13,COc1ccc2c(c1)c1c3n2CCN(C)C3=NCC1,inactive
14,O=C(O)C1(C(=O)O)CCC1.[NH2-].[NH2-].[Pt+2],inactive
15,COc1cc(C(=S)N2CCOCC2)ccc1O,inactive
16,O=C(O)C(Cc1cc(I)c(O)c(I)c1)c1ccccc1 (centres undefined),inactive
17,COP(=O)(OC)OC(c1ccc(Cl)cc1)P(=O)(OC)OC (centres undefined),inactive
18,CCCCNC(=O)NS(=O)(=O)c1ccc(N)cc1,inactive
19,CC(=O)Nc1ccc(OCC(O)CNC(C)C)cc1 (centres undefined),inactive
20,CCCCCCCCOc1ccc(C(=O)c2ccccc2)c(O)c1,inactive

row,Structure (SMILES),Potency
1,CCOc1ccccc1OCCN[C@H](C)Cc1ccc(OC)c(S(N)(=O)=O)c1,inactive
2,NS(=O)(=O)c1cc(C(=O)O)cc(N2CCCC2)c1Oc1ccccc1,inactive
3,CCCCc1cc2ccccc2c(OCCN(C)C)n1,inactive
4,CNCCc1ccccn1,inactive
5,CC(=O)NC(=O)c1ccccc1O,inactive
6,CCNC(=O)NCc1cccc(Cl)c1,inactive
7,CCc1oc2ccccc2c1C(=O)c1cc(Br)c(O)c(Br)c1,inactive
8,O=C(CCN1CCN2CCCC2C1)N1c2ccccc2Sc2ccc(Cl)cc21 (centres undefined),inactive
9,CC(C)Cn1cnc2c1c(=O)n(C)c(=O)n2C,inactive
10,CCCCCCCCCCCCCC[N+](C)(C)Cc1ccccc1,11.2 µM (active)
11,CCN(CC)CCNC(=O)c1cc(Br)c(N)cc1OC,inactive
12,CCNC(=O)/C=C/c1cccc(Br)c1,inactive
13,NC(=O)c1ccccc1O,inactive
14,Nc1ccc(S(=O)(=O)NCc2ccccc2)cc1,inactive
15,Cc1cc(NS(=O)(=O)c2ccc(N)cc2)nc(C)n1,inactive
16,C#C[C@]1(O)CC[C@H]2[C@@H]3CCC4=Cc5oncc5C[C@]4(C)[C@H]3CC[C@@]21C,inactive
17,CC(=O)Oc1ccc(C)cc1,inactive
18,NC(=O)n1c(O)c(C(=O)c2cccs2)c2cc(Cl)ccc21,inactive
19,CCN1/C(=C/C=C/c2sc3ccccc3[n+]2CC)Sc2ccccc21,0.398 µM (active)
